A number with no mark means an inactive call. Results filed as inconclusive are left out. A call without a number means that no potency is given here. The source made the active and inactive calls. Unless noted, the call rests on the fitted dose curve; in most records, active means well fitted curve in the direction sought with a large enough effect in the repeat runs; inconclusive means weak or mixed curves; inactive means no such curve, though single readings can be large; an effect the other way counts as inactive or inconclusive.
Assays:
[1] = qHTS assay to test for compound auto fluorescence at 535 nm (green) in HEK293 cells (AID 720680)
[2] = qHTS assay to test for compound auto fluorescence at 460 nm (blue) in HEK293 cell free culture (AID 720681)
How it was run: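 Blue fluorescence (Ex 405/Em 460 nm, triamterene-equivalent) was read immediately after pin transfer of compound or DMSO into medium (DMEM, 10% FBS) without cells.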

[3] = qHTS assay to test for compound auto fluorescence at 535 nm (green) in HEK293 cell free culture (AID 720682)
How it was run: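 Cell-free medium (DMEM, 10% FBS) receives compound or DMSO by pintool. Plate read directly at Ex 485/Em 535 nm. Signal converted to fluorescein equivalency.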

[4] = qHTS assay to test for compound auto fluorescence at 590 nm (red) in HEK293 cell free culture (AID 720683)
How it was run: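 Red-channel autofluorescence of compounds in culture medium (DMEM, 10% FBS), no cells, measured at 540/590 nm. Rose Bengal sodium is the reference fluorophore for equivalence.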

[5] = qHTS assay to test for compound auto fluorescence at 590 nm (red) in HepG2 cell free culture (AID 720684)
How it was run: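 No cells present: MEM + 10% FBS only. Compound pinned in, red label read (540/590 nm). Activity = fluorescence equivalent to Rose Bengal sodium.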

[6] = qHTS assay to test for compound auto fluorescence at 460 nm (blue) in HepG2 cell free culture (AID 720685)
How it was run: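 Cell-free plates of MEM plus 10% FBS received 23 nL compound or DMSO vehicle; blue-channel (405/460 nm) intensity scored against triamterene as reference fluorophore.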

[7] = qHTS assay to test for compound auto fluorescence at 535 nm (green) in HepG2 cell free culture (AID 720686)
[8] = qHTS assay to test for compound auto fluorescence at 460 nm (blue) in HepG2 cells (AID 720687)
How it was run: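 Blue-channel autofluorescence (Ex/Em 405/460 nm, triamterene-equivalent) was measured after 1 hr compound exposure at 37 C, 5% CO2. Cells were HepG2, plated overnight at 37 C in MEM plus 10% FBS.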

[9] = qHTS assay for identifying genotoxic compounds that show differential cytotoxicity against isogenic chicken DT40 cell lines with known DNA damage response pathways - Rad54/Ku70 mutant cell line (AID 743015); further: nearly all actives have a fitted effect of over 60% in size; further: potency means the concentration at half of the fitted maximal effect
[10] = qHTS assay to identify small molecule antagonists of the androgen receptor (AR) signaling pathway - cell viability counter screen (AID 743033; further: nearly all actives have a fitted effect of over 45% in size)
[11] = qHTS assay to identify small molecule antagonists of the androgen receptor (AR) signaling pathway using the MDA cell line - cell viability counter screen (AID 743041; further: nearly all actives have a fitted effect of over 45% in size)
How it was run: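 Using the breast carcinoma line MDA-kb2 AR-luc, test chemicals were co-incubated with R1881 for 16 h; CellTiter-Fluor reagent, added at 15.5 h, provided a fluorescence measure of live cells.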

[12] = qHTS assay to identify small molecule antagonists of the glucocorticoid receptor (GR) signaling pathway - cell viability counter screen (AID 720693); further: nearly all actives have a fitted effect of over 55% in size
[13] = qHTS assay for identifying genotoxic compounds that show differential cytotoxicity against isogenic chicken DT40 cell lines with known DNA damage response pathways - wild type cell line (AID 743012); further: nearly all actives have a fitted effect of over 60% in size; further: potency means the concentration at half of the fitted maximal effect
How it was run: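 Viability of DNA repair-proficient chicken DT40 cells was assessed by CellTiter-Glo luminescence following 40 h compound exposure at 37 C/5% CO2.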

[14] = qHTS assay for identifying genotoxic compounds that show differential cytotoxicity against isogenic chicken DT40 cell lines with known DNA damage response pathways - Rev3 mutant cell line (AID 743014); further: nearly all actives have a fitted effect of over 55% in size
[15] = biological target: Androgen receptor (Homo sapiens) (UniProt P10275); test: qHTS assay to identify small molecule antagonists of the androgen receptor (AR) signaling pathway (AID 743035; active means well fitted inhibition curve with a large enough effect in the signal ratio in the repeat runs, not every such curve was filed as active; the % refers to the signal ratio)
Sequence of Androgen receptor (Homo sapiens) (P10275 whole entry, looked up): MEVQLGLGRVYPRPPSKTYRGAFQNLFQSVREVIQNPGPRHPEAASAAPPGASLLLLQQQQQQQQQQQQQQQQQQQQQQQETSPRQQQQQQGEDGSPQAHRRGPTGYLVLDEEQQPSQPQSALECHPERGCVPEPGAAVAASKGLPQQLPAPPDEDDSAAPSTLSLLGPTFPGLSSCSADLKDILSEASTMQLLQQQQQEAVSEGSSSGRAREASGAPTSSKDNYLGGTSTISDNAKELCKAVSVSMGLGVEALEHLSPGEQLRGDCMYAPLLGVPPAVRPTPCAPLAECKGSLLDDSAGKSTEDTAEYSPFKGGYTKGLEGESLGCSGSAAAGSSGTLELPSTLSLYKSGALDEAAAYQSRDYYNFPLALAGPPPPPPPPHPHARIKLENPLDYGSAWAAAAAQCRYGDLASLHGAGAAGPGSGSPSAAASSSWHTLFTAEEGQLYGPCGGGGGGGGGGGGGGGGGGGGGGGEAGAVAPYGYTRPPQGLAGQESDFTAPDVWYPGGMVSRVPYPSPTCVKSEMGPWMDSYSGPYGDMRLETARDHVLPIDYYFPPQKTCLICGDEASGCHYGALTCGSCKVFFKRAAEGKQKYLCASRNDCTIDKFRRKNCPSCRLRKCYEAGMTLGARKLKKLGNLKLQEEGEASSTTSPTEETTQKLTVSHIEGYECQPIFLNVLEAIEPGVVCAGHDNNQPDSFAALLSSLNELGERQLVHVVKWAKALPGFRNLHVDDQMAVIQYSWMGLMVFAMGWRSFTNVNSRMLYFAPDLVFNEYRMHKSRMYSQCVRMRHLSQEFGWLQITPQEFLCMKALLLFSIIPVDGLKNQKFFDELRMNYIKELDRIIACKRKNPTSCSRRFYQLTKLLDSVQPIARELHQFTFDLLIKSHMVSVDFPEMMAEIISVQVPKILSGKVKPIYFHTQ
How it was run: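 Reporter HEK293 cells were exposed to compounds and R1881 overnight (16 h, 37C); beta-lactamase activity was then quantified by FRET fluorescence.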

[16] = biological target: Androgen receptor (Homo sapiens) (UniProt P10275); test: qHTS assay to identify small molecule agonists of the androgen receptor (AR) signaling pathway (AID 743036; active means well fitted activation curve with a large enough effect in the signal ratio in the repeat runs, with a control signal flat, not every such curve was filed as active; the % refers to the signal ratio)
How it was run: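 AR-bla HEK293 cells, 2,000/well; 4 h preincubation 37C/5% CO2; compound (DMSO) 16 h at 37C; LiveBLAzer B/G FRET substrate 2 h RT; fluorescence intensity read-out.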

[17] = biological target: Androgen receptor (Homo sapiens) (UniProt P10275); test: qHTS assay to identify small molecule agonists of the androgen receptor (AR) signaling pathway using the MDA cell line (AID 743040; further: nearly all actives have a fitted effect of over 20% in size)
How it was run: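 Stable MMTV-luciferase reporter in MDA-kb2 cells; note the promoter carries GR as well as AR response elements. 16 h compound treatment, 37C, 0% CO2; ONE-Glo luminescence endpoint.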

[18] = biological target: Androgen receptor (Homo sapiens) (UniProt P10275); test: qHTS assay to identify small molecule antagonists of the androgen receptor (AR) signaling pathway using the MDA cell line (AID 743042; further: nearly all actives have a fitted effect of over 55% in size)
How it was run: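 Antagonist mode: compounds plus R1881 agonist added to MDA-kb2 AR-luc cells, incubated 16 h at 37C. Luciferase reporter luminescence quantified, with multiplexed CellTiter-Fluor readout for cell viability.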

[19] = biological target: Glucocorticoid receptor (Homo sapiens) (UniProt P04150); test: qHTS assay to identify small molecule agonists of the glucocorticoid receptor (GR) signaling pathway (AID 720691; active means well fitted activation curve with a large enough effect in the signal ratio in the repeat runs, not every such curve was filed as active; the % refers to the signal ratio)
Sequence of Glucocorticoid receptor (Homo sapiens) (P04150 whole entry, looked up): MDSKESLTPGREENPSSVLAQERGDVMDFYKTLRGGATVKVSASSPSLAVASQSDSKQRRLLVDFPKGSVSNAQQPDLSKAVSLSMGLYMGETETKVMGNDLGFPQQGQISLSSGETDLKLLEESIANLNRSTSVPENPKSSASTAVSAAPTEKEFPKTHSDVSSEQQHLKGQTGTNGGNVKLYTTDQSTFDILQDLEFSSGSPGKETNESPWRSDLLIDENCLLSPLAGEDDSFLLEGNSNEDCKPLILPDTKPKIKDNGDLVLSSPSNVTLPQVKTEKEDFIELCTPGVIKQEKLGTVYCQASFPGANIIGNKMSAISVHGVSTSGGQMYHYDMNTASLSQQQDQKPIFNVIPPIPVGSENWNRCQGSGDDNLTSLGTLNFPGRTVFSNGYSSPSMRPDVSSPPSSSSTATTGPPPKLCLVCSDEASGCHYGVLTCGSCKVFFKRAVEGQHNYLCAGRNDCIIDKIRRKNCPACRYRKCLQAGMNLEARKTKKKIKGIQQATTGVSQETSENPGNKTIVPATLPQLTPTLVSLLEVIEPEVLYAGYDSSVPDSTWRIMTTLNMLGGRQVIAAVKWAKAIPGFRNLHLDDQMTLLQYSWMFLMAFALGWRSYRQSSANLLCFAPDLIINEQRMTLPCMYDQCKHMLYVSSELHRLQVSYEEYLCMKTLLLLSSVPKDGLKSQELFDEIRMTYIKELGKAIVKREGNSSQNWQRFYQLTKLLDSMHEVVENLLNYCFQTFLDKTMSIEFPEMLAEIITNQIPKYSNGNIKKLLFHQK
How it was run: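 Compounds in DMSO, alongside positive controls, were added to GR-bla HeLa reporter cells and incubated 18 h at 37 C; GRE-driven beta-lactamase was detected by fluorescence after 2 h with FRET substrate at room temperature.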

[20] = biological target: Glucocorticoid receptor (Homo sapiens) (UniProt P04150); test: qHTS assay to identify small molecule antagonists of the glucocorticoid receptor (GR) signaling pathway (AID 720692; active means well fitted inhibition curve with a large enough effect in the signal ratio in the repeat runs, not every such curve was filed as active; the % refers to the signal ratio)
How it was run: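 In a 1536-well cell format, compounds were added 4 h after seeding GR-bla HeLa cells, together with dexamethasone at 5 nM final; reporter activity was measured by FRET-substrate fluorescence following 18 h at 37 C.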

SMILES | outcome [1] | outcome [2] | outcome [3] | outcome [4] | outcome [5] | outcome [6] | outcome [7] | outcome [8] | Potency [9] | Potency [10] | Potency [11] | outcome [12] | Potency [13] | Potency [14] | Potency [15] | outcome [16] | outcome [17] | Potency [18] | Potency [19] | outcome [20]
CCCCCCCCC(=O)Cl | inactive | inactive | inactive | inactive | inactive | inactive | inactive | inactive | inactive | inactive | inactive |  |  |  |  |  |  |  |  | 
CCOC(=O)[C@H](CCc1ccccc1)N[C@@H](C)C(=O)N1C(=O)N(C)C[C@H]1C(=O)O | inactive | inactive | inactive | inactive | inactive | inactive | inactive | inactive | inactive | inactive | inactive | inactive | inactive |  |  |  |  |  |  | 
CN=C(NC#N)Nc1ccc(C2=NNC(=O)CC2C)cc1 (centres undefined) | inactive | inactive | inactive | inactive | inactive | inactive | inactive | inactive | inactive | inactive | inactive |  | inactive | inactive |  |  |  |  |  | 
COCCOCCOCCOCCO | inactive | inactive | inactive | inactive | inactive | inactive | inactive | inactive | inactive | inactive | inactive |  | inactive | inactive | inactive | inactive | inactive | inactive |  | 
N#Cc1ccc(C(=O)O)cc1 | inactive | inactive | inactive | inactive | inactive | inactive | inactive | inactive | 61.1 µM (active) | inactive | inactive |  |  |  | inactive | inactive | inactive | inactive |  | 
CCCCCCCCCCCCCC | inactive | inactive | inactive | inactive | inactive | inactive | inactive | inactive | inactive |  | inactive | inactive | inactive | inactive |  |  |  |  |  | 
CCC(C)NC(N)=O (centres undefined) | inactive | inactive | inactive | inactive | inactive | inactive | inactive | inactive |  | inactive | inactive | inactive | inactive |  | inactive | inactive | inactive | inactive |  | 
CC(CO)c1ccccc1 (centres undefined) | inactive | inactive | inactive | inactive | inactive | inactive | inactive | inactive | inactive | inactive | inactive |  | inactive |  |  | inactive | inactive | inactive |  | 
CCOC(=O)/C=C/c1ccccc1 | inactive | inactive | inactive | inactive | inactive | inactive | inactive | inactive | inactive | inactive | inactive | inactive | inactive | inactive |  |  |  |  |  | 
COC(=O)[C@@H]1[C@H]2C[C@H]3c4[nH]c5ccccc5c4CCN3C[C@@H]2CC[C@@H]1O | inactive | inactive | inactive | inactive | inactive | inactive | inactive | inactive |  | inactive | inactive |  |  |  |  |  |  |  |  | 
C=C(C)C(=O)OCc1ccccc1 | inactive | inactive | inactive | inactive | inactive | inactive | inactive | inactive | inactive |  | inactive | inactive | inactive |  |  |  |  |  |  | 
CC(N)C(=O)OC(C)(C)Cc1ccc(Cl)cc1 (centres undefined) | inactive | inactive | inactive | inactive | inactive | inactive | inactive | inactive |  | inactive | inactive |  | 21.1 µM (active) |  |  |  |  |  |  | 
CCOc1cc(NC(C)=O)ccc1C(=O)OC |  | inactive | inactive | inactive | inactive | inactive | inactive | inactive | inactive | inactive | inactive | inactive | inactive | inactive |  |  |  |  | inactive | inactive
CC(=O)Nc1cccc(C)c1 | inactive | inactive | inactive | inactive | inactive |  | inactive | inactive |  | inactive | inactive | inactive | inactive | inactive |  |  |  |  | inactive | inactive

— PubChem BioAssay (Tox21)
